Reference: PubChem BioAssay (NCI)
This is part of a sample that, as a whole, favours compounds with a hit. Of some 83,000 tested, about 20% had one in any assay.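 The endpoint reported here, percent growth, reads 100 for growth as untreated, 0 for no net growth and -100 for all cells dead.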 Calls of active or inactive are those of the source. The calls were made as follows: active = growth percent below 10; inactive = the rest.

Key:
Test in all cases: NCI-60 one-dose screen, 48 h (100 = growth as untreated, 0 = no growth, -100 = all killed)
Settings in all cases: 10 µM unless noted
[1] = tested on: HCT-15 colon
[2] = tested on: HT29 colon
[3] = tested on: SNB-75 CNS
[4] = tested on: SNB-19 CNS
[5] = tested on: U251 CNS
[6] = tested on: SK-MEL-5 melanoma
[7] = tested on: UACC-62 melanoma
[8] = tested on: LOX IMVI melanoma
[9] = tested on: SK-MEL-28 melanoma
[10] = tested on: PC-3 prostate

Measured: growth

CC(=O)C(c1c(O)c2ccccc2oc1=O)c1cc(=O)oc2c1ccc1ccccc12 (stereo unspecified)
inactive: [1] 101% | [2] 109% | [3] 67.8% | [4] 90.7% | [5] 91.5% | [6] 96.5% | [7] 91.1% | [8] 96.6% | [9] 110%

CC(=O)OCC1O[C@@H]([S-])C(OC(C)=O)[C@H](OC(C)=O)[C@@H]1OC(C)=O.[Au+].c1ccc(CN2[CH-]N(Cc3ccccc3)C(c3ccccc3)=C2c2ccccc2)cc1
active: [1] -63% | [5] -59.3% | [7] 8.41% | [8] -65.7% | [9] -56.8%
inactive: [2] 50.3% | [3] 40.8% | [4] 36.8% | [6] 48.5%

COC(=O)[C@@H](NC(=O)c1cn(CCC2CCCCC2)c2ccccc12)C(C)(C)C
inactive: [1] 59.9% | [2] 69% | [3] 71.2% | [4] 97.5% | [5] 72.6% | [10] 49.7% | [7] 38.1% | [8] 54.2% | [9] 85.8%

O=C(O)c1ccc([S-])cc1.[Au+].c1ccc(CN2[CH-]N(Cc3ccccc3)C(c3ccccc3)=C2c2ccccc2)cc1
active: [1] -89.3% | [2] -24.7% | [3] -9.88% | [4] -66.8% | [5] -82.5% | [6] -92.9% | [7] -51.6% | [8] -78.9% | [9] -20.2%

COC(=O)[C@@H](C)C[C@H](Cc1ccccc1)NC(=O)c1nc([C@@H](C[C@H](C(C)C)N(C)C(=O)[C@@H](NC(=O)[C@H]2CCCCN2C)C(C)C)OC(C)=O)sc1C
active: [2] 4.71% | [6] -39.2%
inactive: [1] 12.9% | [3] 12.7% | [4] 24.3% | [5] 14.6% | [7] 30.2% | [8] 12.4% | [9] 66.1%

C[n+]1c(/C=C/c2ccc(N(CCCl)CCCl)cc2)sc2ccccc21
inactive: [1] 82.2% | [2] 40.9% | [3] 74.5% | [4] 60.9% | [5] 30.1% | [10] 36% | [6] 61.1% | [9] 81.4%

Cc1ccc(S(=O)(=O)C(Cl)(Cl)Cl)cc1
inactive: [1] 100% | [2] 89% | [3] 81.5% | [4] 102% | [5] 88.7% | [10] 67.4% | [6] 99.9% | [8] 98.3% | [9] 107%

N#CC1(c2ccccc2)CCN(Cc2ccccc2)CC1
inactive: [1] 94.1% | [2] 101% | [3] 121% | [4] 114% | [5] 107% | [6] 102% | [7] 110% | [8] 102% | [9] 122%

CC(=O)O[C@H]1CC[C@@]2(C)C(=CC[C@H]3[C@@H]4C[C@@H](N5CC5)[C@H](C(C)=O)[C@@]4(C)CC[C@@H]32)C1
inactive: [1] 91.6% | [2] 85.9% | [3] 79.2% | [4] 100% | [5] 91.5% | [6] 85.2% | [7] 92.8% | [8] 87.6% | [9] 102%

CCn1c2ccccc2c2cc(C(=O)c3cccc4c3CCCN4)ccc21
inactive: [1] 104% | [2] 113% | [3] 91.6% | [4] 97.6% | [5] 106% | [10] 108% | [7] 92.2% | [8] 94.4% | [9] 103%

N#CC1C(C#N)C2CCC1C1C2N1c1ccccc1 (stereo unspecified)
inactive: [1] 97.9% | [2] 114% | [3] 87.1% | [4] 104% | [5] 111% | [6] 104% | [7] 105% | [8] 103% | [9] 106%

Cn1cc(-c2csc(-c3cn(CCN4CCOCC4)c4ccccc34)n2)c2cccnc21
inactive: [1] 46.5% | [2] 70.4% | [3] 74.5% | [4] 84.4% | [5] 67.3% | [10] 20.5% | [6] 17.6% | [8] 67.1% | [9] 78.2%

C=C(C)[C@@]12OC3(/C=C/C=C/CCCCC)O[C@@H]1[C@@H]1[C@@H]4O[C@]4(CO)[C@@H](O)[C@]4(O)C(=O)C(C)=C[C@H]4[C@@]1(O3)[C@H](C)[C@H]2OC(=O)c1ccccc1
inactive: [1] 67.1% | [2] 14.1% | [3] 56.6% | [4] 92.8% | [5] 53.2% | [10] 28.6% | [7] 59.7% | [8] 50.9% | [9] 81.5%

O=C(CC1(O)C(=O)N(Cc2ccccc2)c2ccccc21)c1ccc(C(=O)NCC2CCC3(CC2)OOC2(CCCCC2)OO3)cc1 (stereo unspecified)
active: [1] 0.81% | [2] -51.6% | [3] -75.6% | [5] -77.2% | [10] -61% | [7] 0.976% | [8] -84.1%
inactive: [4] 20.3% | [9] 63.1%

CN1CC(=O)N(O)C1(C)c1cccnc1 (stereo unspecified)
inactive: [1] 96.9% | [2] 97.8% | [3] 88.5% | [4] 105% | [5] 102% | [6] 101% | [7] 104% | [9] 103%

CC(C)(NC(=O)O[C@@H]1CN2CCC1CC2)c1csc(-c2ccc(F)cc2)n1
inactive: [1] 102% | [2] 104% | [3] 67.2% | [4] 97.9% | [10] 99.5% | [6] 99.2% | [7] 87.9% | [9] 103%

CC(=O)[C@H]1CC[C@H]2[C@@H]3CC[C@H]4C[C@H](N)CC[C@]4(C)[C@H]3CC[C@]12C
inactive: [1] 64.5% | [2] 13.7% | [3] 49.5% | [5] 69.2% | [10] 62.1% | [6] 62.8% | [7] 80.9% | [8] 69.4% | [9] 86.2%

CC(=O)/C=C/c1ccc2c(c1)OCO2
inactive: [1] 99.7% | [2] 106% | [3] 79.2% | [4] 84.6% | [10] 95.8% | [6] 100% | [7] 90.2% | [8] 109% | [9] 107%

COC(=O)[C@@H](C)C[C@H](Cc1ccc2ccccc2c1)NC(=O)c1csc([C@@H](C[C@H](C(C)C)N(C)C(=O)[C@@H](NC(=O)[C@H]2CCCCN2C)C(C)C)OC(C)=O)n1
active: [2] 1.71% | [6] -21%
inactive: [1] 70.3% | [3] 42.8% | [4] 51.8% | [5] 22.1% | [7] 49.3% | [8] 28.3% | [9] 68.6%

COc1ccc2c(c1)c(-c1nc(-c3c[nH]c4ncccc34)cs1)cn2CCCCN1CCCCC1
active: [1] -76.7% | [2] -72.4% | [3] -75.4% | [4] -71.1% | [5] -75.3% | [6] -81.3% | [8] -83.1% | [9] -85.1%

COC(=O)[C@@H](C)C[C@H](Cc1cn(C)c2ccccc12)NC(=O)c1csc([C@@H](C[C@H](C(C)C)N(C)C(=O)[C@@H](NC(=O)[C@H]2CCCCN2C)C(C)C)OC(C)=O)n1
active: [1] 9.96% | [2] 3.4% | [6] -38.4%
inactive: [3] 59% | [4] 35.6% | [5] 15.4% | [7] 47.8% | [8] 19.1% | [9] 60.6%

CC1CCCC(C[N+](C)(C)C)C1=O (stereo unspecified)
inactive: [1] 108% | [2] 105% | [3] 95.2% | [4] 96.6% | [5] 105% | [6] 99.5% | [7] 90% | [8] 50.2% | [9] 108%

O=C1C=C(N2C3C4CCC(C4)C32)C(=O)C=C1c1ccccc1 (stereo unspecified)
inactive: [1] 82.7% | [2] 108% | [3] 65.4% | [4] 91.4% | [10] 81.7% | [6] 95.9% | [7] 80.6% | [8] 89.9% | [9] 91.7%

Cc1cc(NC(=O)NCc2ccc(N3C(N)=NC(N)=NC3(C)C)cc2)ccc1S(=O)(=O)F
inactive: [1] 62.2% | [2] 11.3% | [3] 56% | [4] 34.3% | [5] 32.7% | [6] 21% | [7] 11.6% | [8] 16.7% | [9] 57.4%

COc1cc([C@@H]2c3cc4c(cc3[C@H](OC(C)=O)[C@H]3COC(=O)[C@@H]23)OCO4)cc(OC)c1OC
inactive: [1] 11.8% | [10] 15% | [7] 18.5% | [8] 27.3% | [9] 48.6%
active: [2] 1.62% | [3] 4.62% | [5] 8.16% | [6] -20.9%

Cc1ccc(S(=O)(=O)F)cc1C(=O)O
inactive: [1] 102% | [2] 100% | [3] 76.8% | [4] 97.5% | [6] 102% | [7] 109% | [8] 102% | [9] 110%

CN(C)C(=O)Oc1ccccc1-c1ccccc1
inactive: [1] 103% | [2] 101% | [3] 107% | [4] 104% | [5] 101% | [6] 102% | [7] 104% | [8] 97% | [9] 116%

CC[C@H](C)[C@H](NC(=O)NC(C)(C)C)C(=O)N(C)[C@H](C[C@@H](OC(C)=O)c1nc(C(=O)N[C@@H](Cc2ccccc2)C[C@H](C)C(=O)OC)cs1)C(C)C
inactive: [3] 34.1% | [4] 47.6% | [5] 11.5% | [8] 16% | [9] 53.2%
active: [1] 9.49% | [2] 5.85% | [6] -44.4%
